Assay outcomes from PubChem.
Rows were chosen to be rich in hits. Some 6.9% of all compounds tested hit in one or more screens of this group.
KB-3-1 tox – kills parental KB-3-1 adenocarcinoma cells; KB-3-1 viability, CellTiter-Glo ATP luminescence, 72 h; Potency, µM (highest dose often 46.1 µM), hits mostly cytotoxic; 400,000 tested, 1.4% active; note: potency is the fitted concentration of half-maximal effect; % is set by controls: 0 for no effect and ±100 for the full control effect; nearly all actives have a fitted effect of over 60% in size
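Cytotoxicity in the drug-sensitive parental line KB-3-1 was scored as loss of CellTiter-Glo luminescence following 72 h incubation with compound. Values come from curve fitting of normalized concentration-response data.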
Giardia killer – Giardia lamblia killing; 340,000 tested, 0.15% active; Giardia lamblia trophozoite viability; activity change, % at 7.66 µM, hits read low; AID 540267; in the data active = activity change below about -80%; inconclusive = between about -30% and that limit;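 note: parasites exposed to compound for two days anaerobically before the ATP read; % is set by controls: 0 for no effect and ±100 for the full control effect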
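Anaerobic 48 hrs incubation at 37 deg C of 100 trophozoites/well with test compounds; ATPLite 1-Step luminescence, 15-30 min RT, reports cellular ATP as viability.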
MCF10A rereplic – inducers of DNA re-replication in MCF 10A breast cells. MCF 10A DNA re-replication, Hoechst nuclear intensity, 48 h. 350,000 tested, 2.9% active. Potency, µM (doses to about 46.1 µM), for the others: top-dose activity, positive = re-replication, actives largely listed as activators; note: potency is the fitted concentration of half-maximal effect; % of control where 0% means no effect; nearly all actives have a fitted effect of over 50% in size
KB-V1 MDR tox – kills drug-selected multidrug resistant KB-V1 cells; KB-V1 MDR cells viability, CellTiter-Glo, 72 h; Potency, µM (series often up to 46.1 µM), actives largely listed as cytotoxic; 400,000 tested, 3.4% active; AID 1347076; note: potency is the fitted concentration of half-maximal effect; % is set by controls: 0 for no effect and ±100 for the full control effect; nearly all actives have a fitted effect of over 60% in size
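Potencies derive from concentration-effect curves fitted to normalized luminescence (CellTiter-Glo) of KB-V1 cells treated for 72 h at 37 degrees C in phenol-red-free DMEM containing 10% FBS.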
S-ASM inh – human S-ASM enzyme inhibition. 340,000 tested, 0.006% active. AID 504937. Potency, µM (titrated, usually from 57.5 µM), for inactives: at the top dose activity change, negative = inhibition, most hits filed as inhibitors. placental ASM, HMU-PC fluorogenic substrate, 60 min; note: potency is the fitted concentration of half-maximal effect
Target sequence (P17405 47-631 limits assumed): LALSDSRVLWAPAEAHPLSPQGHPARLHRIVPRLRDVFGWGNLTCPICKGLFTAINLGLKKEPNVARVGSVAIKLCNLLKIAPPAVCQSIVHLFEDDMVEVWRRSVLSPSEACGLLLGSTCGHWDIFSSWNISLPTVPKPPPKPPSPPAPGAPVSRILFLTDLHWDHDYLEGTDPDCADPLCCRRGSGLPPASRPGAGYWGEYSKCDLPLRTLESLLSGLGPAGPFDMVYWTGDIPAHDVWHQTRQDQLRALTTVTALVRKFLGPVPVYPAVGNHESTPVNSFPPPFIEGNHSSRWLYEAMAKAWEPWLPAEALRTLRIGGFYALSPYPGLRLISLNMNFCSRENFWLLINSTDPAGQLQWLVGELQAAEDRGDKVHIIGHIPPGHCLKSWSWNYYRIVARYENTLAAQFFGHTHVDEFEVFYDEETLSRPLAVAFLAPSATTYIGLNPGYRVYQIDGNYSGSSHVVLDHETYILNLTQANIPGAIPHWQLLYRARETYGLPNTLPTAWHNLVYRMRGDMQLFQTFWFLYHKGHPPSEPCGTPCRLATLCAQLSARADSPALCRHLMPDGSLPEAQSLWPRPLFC
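Human placenta-derived ASM preincubated with compound 10 min at room temperature, then reacted with 9 uM (final) fluorogenic HMU-PC substrate for 60 min at 37 C. Stop solution raises pH to 10; fluorescence read at Ex 386/Em 447 nm.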
SW480 rerep – induces DNA re-replication in SW480 colon adenocarcinoma cells. 340,000 tested, 1.8% active. AID 624297. Potency, µM (doses to about 46.1 µM), inactives show at the highest dose re-replication activation, actives largely listed as activators. SW480 DNA re-replication, Hoechst DNA content imaging, 48 h; note: potency is the fitted concentration of half-maximal effect; % of control where 0% means no effect; nearly all actives have a fitted effect of over 55% in size
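Treated cells incubate 48 hr (37 C, 5% CO2), are stained 40 min with Hoechst, and nuclear fluorescence is enumerated; a rise in nuclei with high DNA signal marks re-replication.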
Active calls of the source: *; [ ] = dose if it differs, or a comment. Unless noted, calls come from the whole dose curve; as a rule, active = well fitted curve in the direction sought with a large enough effect; inconclusive = small, poorly fitted or top-dose-only effect, or another doubt; inactive = no such curve, though single readings can be large; an effect the other way counts as inactive or inconclusive.

`Oc1ccc(Cl)cc1C1=NNC(c2cc(Br)cc3c2OCOC3)C1` (configuration not stated) gave KB-3-1 tox inconclusive, Giardia killer 8, MCF10A rereplic 11%, KB-V1 MDR tox inactive, S-ASM inh 0% and SW480 rerep 116%.
`COc1ccc(CNc2oc(-c3ccc(COc4ccc(OC)cc4)o3)nc2C#N)cc1` gave KB-3-1 tox inactive and KB-V1 MDR tox inactive.
For CCCN1CCC(=O)N(C(CSc2ccc(C)cc2)CC(C)C)CC1 (configuration not stated) the results were Giardia killer 7.
CCN(CC)c1ccc(C2Nc3cccc4cccc(c34)N2)cc1 was read as KB-3-1 tox inactive, Giardia killer -3, MCF10A rereplic -24%, KB-V1 MDR tox inactive, S-ASM inh -5% and SW480 rerep -20%[1.84 µM].
For CS(=O)(=O)N1CCCC(C(=O)NCCc2ccccc2)C1 (configuration not stated) the results were KB-3-1 tox inactive, Giardia killer -10, MCF10A rereplic inconclusive, KB-V1 MDR tox inactive, S-ASM inh 7% and SW480 rerep 16µM*.
`Cc1nn(-c2ccccc2)c(C)c1C(=O)OCC(=O)N1CCN(S(=O)(=O)c2ccccc2)CC1` gave KB-3-1 tox inactive, Giardia killer -5, MCF10A rereplic 0%, KB-V1 MDR tox inconclusive, S-ASM inh -1% and SW480 rerep 9%.
Screening O=C(O)CCc1ccc2ccccc2c1 returned KB-3-1 tox inactive and KB-V1 MDR tox inactive.
Screening Cc1cccc(Nc2c3c(nc4ccccc24)CCC3)c1 returned KB-3-1 tox inconclusive, Giardia killer 3, MCF10A rereplic -9%, KB-V1 MDR tox inconclusive, S-ASM inh -4% and SW480 rerep -53%.
For CC(C)C[C@H](NC(=O)c1nc[nH]c1C(=O)NCCCCCNC(=O)OC(C)(C)C)C(=O)OC(C)(C)C the results were KB-3-1 tox inconclusive, Giardia killer -27, MCF10A rereplic 14%, KB-V1 MDR tox inconclusive, S-ASM inh -9% and SW480 rerep inconclusive.
Cc1cc(C)c2c(c1)/C(=N/NS(=O)(=O)c1ccc(Br)cc1)CCC2 was read as KB-3-1 tox inactive, Giardia killer -9, MCF10A rereplic 7.1µM*, KB-V1 MDR tox inconclusive, S-ASM inh -10% and SW480 rerep 3%.
For COc1ccc(C(=O)NCCc2cc3c(OC)ccc(OC)c3[nH]c2=O)cc1OC the results were KB-3-1 tox inactive, Giardia killer 1, MCF10A rereplic 4%, KB-V1 MDR tox inconclusive, S-ASM inh 1% and SW480 rerep 6%.
`CC1(C)C(O)=C(c2nc3ccccc3[nH]2)C(=N)N1c1ccccc1` gave KB-3-1 tox inconclusive, Giardia killer 4, MCF10A rereplic inconclusive, KB-V1 MDR tox inconclusive, S-ASM inh 5% and SW480 rerep 9.2µM*.
`CCOc1ccc(-c2cc(C(=O)NCCc3ccc(C)cc3)c3ccccc3n2)cc1` gave KB-3-1 tox inactive and KB-V1 MDR tox inactive.
O=C(NC(=S)Nc1ccccn1)c1cc(-c2ccccc2)nc2ccccc12 was read as KB-3-1 tox inactive, Giardia killer 0, MCF10A rereplic 8%, KB-V1 MDR tox 16µM*, S-ASM inh -15% and SW480 rerep inconclusive.
For COc1cccc(NC(=O)CN(C)C(=O)Cc2ccc3c(c2)OCCO3)c1 the results were KB-3-1 tox inactive, Giardia killer 1, MCF10A rereplic 0%, KB-V1 MDR tox inconclusive, S-ASM inh 2% and SW480 rerep 3%.
Screening Cc1ccccc1NC(=O)Cn1c(=O)n(Cc2ccc3c(c2)OCO3)c(=O)c2ccc(C(=O)NC3CCCCC3)cc21 returned KB-3-1 tox inactive and KB-V1 MDR tox inactive.
CCOC(=O)C1CCCN(C(=O)C2CCN(S(=O)(=O)c3cccs3)CC2)C1 (configuration not stated) was read as KB-3-1 tox 21µM*, Giardia killer 10, MCF10A rereplic -2%, KB-V1 MDR tox inactive, S-ASM inh 0% and SW480 rerep 0%.
`O=C(Cn1c(=O)n(Cc2ccc(F)cc2)c(=O)c2sc3ccccc3c21)Nc1ccc(F)cc1F` gave Giardia killer 15.
Screening NS(=O)(=O)c1ccc(CCNC(=O)C(c2ccccc2)c2ccccc2)cc1 returned KB-3-1 tox inactive, Giardia killer 8, MCF10A rereplic -12%, KB-V1 MDR tox inactive, S-ASM inh 0% and SW480 rerep -8%.
COc1ccc(S(=O)(=O)N(C)CC(=O)Nc2ccccc2C(F)(F)F)cc1 was read as KB-3-1 tox inactive, Giardia killer -2, MCF10A rereplic -8%, KB-V1 MDR tox inactive, S-ASM inh -5% and SW480 rerep 4%.
Screening CCOc1ccc(/C=C/C2=NNC(=O)CC2)cc1 returned KB-3-1 tox inactive, Giardia killer -8, MCF10A rereplic 1%, KB-V1 MDR tox 1.8µM*, S-ASM inh -1% and SW480 rerep 15%.
Screening O=C(NC1c2ccccc2-c2ccccc21)N1CCCCC1 returned KB-3-1 tox inconclusive, Giardia killer 0, MCF10A rereplic 14%, KB-V1 MDR tox 16µM*, S-ASM inh -1% and SW480 rerep 9%.
Screening COc1cc(C2N=C(N)Nc3nc4ccccc4n32)ccc1OCC(=O)O (configuration not stated) returned KB-3-1 tox inactive and KB-V1 MDR tox inactive.
Screening CCOc1ccc2nc(NC(=O)CSc3nc(SC)ns3)sc2c1 returned KB-3-1 tox inactive, Giardia killer -6, MCF10A rereplic 10%, KB-V1 MDR tox 23µM*, S-ASM inh -7% and SW480 rerep 9%.
For O=S(=O)(Nc1ccccc1-c1ccccc1)c1ccccc1 the results were KB-3-1 tox inactive, Giardia killer 8, MCF10A rereplic -1%, KB-V1 MDR tox inactive, S-ASM inh 0% and SW480 rerep -5%.
O=[N+]([O-])c1cccc(SSc2cccc([N+](=O)[O-])c2)c1 was read as KB-3-1 tox inactive, Giardia killer -6, MCF10A rereplic inconclusive, KB-V1 MDR tox inactive, S-ASM inh -5% and SW480 rerep 18µM*.
Cc1ccc2oc(-c3ccc(NC(=O)COc4ccccc4)cc3O)nc2c1 was read as KB-3-1 tox inconclusive and KB-V1 MDR tox inactive.
Screening C#CCOCCOCCOCCNc1nc(N2CCOCC2)nc(N2CCN(C(=O)CCCCCCCCCCNC(=O)[C@@H]([C@H](C)CC)n3cc(CCCCCN)nn3)CC2)n1 returned KB-3-1 tox inactive, Giardia killer -17, MCF10A rereplic 12µM*, KB-V1 MDR tox inactive, S-ASM inh -3% and SW480 rerep inconclusive.
`Cc1[nH]c2ccccc2c1/C=N/NC(=O)c1cc(-c2ccncc2)nc2ccccc12` gave KB-3-1 tox inconclusive, Giardia killer 13, MCF10A rereplic inconclusive, KB-V1 MDR tox inactive, S-ASM inh inconclusive and SW480 rerep 13µM*.
CCS(=O)(=O)c1ccc(C=NNc2nc3ccccc3o2)cc1 was read as KB-3-1 tox inactive, Giardia killer -5, MCF10A rereplic 2%, KB-V1 MDR tox 18µM*, S-ASM inh -3% and SW480 rerep -3%.
